Test [1] relates to Plasmodium falciparum Sir2 (PF13_0152, Sir2A). The test can be described thus: Plasmodium falciparum Sir2A binding compounds – biochemical, small-molecule microarray, 635 nm fluorescence, primary screen (AID 1098).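 Further: score merges spot fluorescence intensity with its signal-to-noise ratio.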 Conditions: fluorescence 635 nm, higher = more signal.
Test [2] is described as follows: probe aDKK1 binding to arrayed compounds – biochemical, biotinylated probe, 635/667 nm fluorescence, primary screen (AID 1099).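 Further: score merges 667nm spot fluorescence with signal to noise across triplicate slides.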 Conditions: small-molecule microarray, higher = more signal.
The nature of test [3]: probe aCHRDL2 binding to arrayed compounds – biochemical, biotinylated probe, 635/667 nm fluorescence, primary screen (AID 1100). As to conditions: small-molecule microarray, higher = more signal.
Test [4] in a line: change in splice reporter luminescence, either direction, cell-based, HEK293, spliceosome inhibition project, primary screen (AID 1101).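 Further: HEK293 cells carrying a splicing-competent luciferase reporter gene; test concentration not given here.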 Conditions: HEK293 splicing luciferase reporter, 24 h, higher = more signal, called active from +8 up or from −8 down. In general terms: In a reporter assay the amount or activity of a reporter protein is the signal.
The target in test [5] is Fibroblast growth factor 10 (Homo sapiens) (UniProt O15520). The test can be described thus: compounds binding fibroblast growth factor 10 – biochemical, small-molecule microarray, 635 nm fluorescence, primary screen (AID 1102). Conditions: FGF10 binding, fluorescence 635 nm, higher = more signal.
Fibroblast growth factor 10 (Homo sapiens), sequence (O15520 whole entry, looked up): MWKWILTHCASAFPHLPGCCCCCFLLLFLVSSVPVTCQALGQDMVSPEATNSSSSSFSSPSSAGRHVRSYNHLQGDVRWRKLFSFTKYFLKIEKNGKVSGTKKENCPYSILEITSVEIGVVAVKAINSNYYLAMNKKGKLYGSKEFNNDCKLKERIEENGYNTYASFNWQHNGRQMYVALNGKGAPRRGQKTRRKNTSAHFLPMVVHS
Test [6] has as its system glycogen synthase kinase-3 (GSK3A per assay name; protocol says GSK3B). The test can be described thus: compounds binding glycogen synthase kinase-3 – biochemical, small-molecule microarray, 635 nm fluorescence, GSK3A, primary screen (AID 1103). Further: the record names both GSK3A and GSK3B. Conditions: fluorescence 635 nm, higher = more signal.
In test [7] the target is Epidermal growth factor receptor (Homo sapiens) (UniProt P00533). The test can be described thus: compounds binding epidermal growth factor receptor – biochemical, small-molecule microarray, 635 nm fluorescence, primary screen (AID 1104).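 Further: score merges 667 nm emission intensity with spot signal to noise over triplicate slides.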 As to conditions: EGFR binding, higher = more signal.
Epidermal growth factor receptor (Homo sapiens), sequence (P00533 whole entry, looked up): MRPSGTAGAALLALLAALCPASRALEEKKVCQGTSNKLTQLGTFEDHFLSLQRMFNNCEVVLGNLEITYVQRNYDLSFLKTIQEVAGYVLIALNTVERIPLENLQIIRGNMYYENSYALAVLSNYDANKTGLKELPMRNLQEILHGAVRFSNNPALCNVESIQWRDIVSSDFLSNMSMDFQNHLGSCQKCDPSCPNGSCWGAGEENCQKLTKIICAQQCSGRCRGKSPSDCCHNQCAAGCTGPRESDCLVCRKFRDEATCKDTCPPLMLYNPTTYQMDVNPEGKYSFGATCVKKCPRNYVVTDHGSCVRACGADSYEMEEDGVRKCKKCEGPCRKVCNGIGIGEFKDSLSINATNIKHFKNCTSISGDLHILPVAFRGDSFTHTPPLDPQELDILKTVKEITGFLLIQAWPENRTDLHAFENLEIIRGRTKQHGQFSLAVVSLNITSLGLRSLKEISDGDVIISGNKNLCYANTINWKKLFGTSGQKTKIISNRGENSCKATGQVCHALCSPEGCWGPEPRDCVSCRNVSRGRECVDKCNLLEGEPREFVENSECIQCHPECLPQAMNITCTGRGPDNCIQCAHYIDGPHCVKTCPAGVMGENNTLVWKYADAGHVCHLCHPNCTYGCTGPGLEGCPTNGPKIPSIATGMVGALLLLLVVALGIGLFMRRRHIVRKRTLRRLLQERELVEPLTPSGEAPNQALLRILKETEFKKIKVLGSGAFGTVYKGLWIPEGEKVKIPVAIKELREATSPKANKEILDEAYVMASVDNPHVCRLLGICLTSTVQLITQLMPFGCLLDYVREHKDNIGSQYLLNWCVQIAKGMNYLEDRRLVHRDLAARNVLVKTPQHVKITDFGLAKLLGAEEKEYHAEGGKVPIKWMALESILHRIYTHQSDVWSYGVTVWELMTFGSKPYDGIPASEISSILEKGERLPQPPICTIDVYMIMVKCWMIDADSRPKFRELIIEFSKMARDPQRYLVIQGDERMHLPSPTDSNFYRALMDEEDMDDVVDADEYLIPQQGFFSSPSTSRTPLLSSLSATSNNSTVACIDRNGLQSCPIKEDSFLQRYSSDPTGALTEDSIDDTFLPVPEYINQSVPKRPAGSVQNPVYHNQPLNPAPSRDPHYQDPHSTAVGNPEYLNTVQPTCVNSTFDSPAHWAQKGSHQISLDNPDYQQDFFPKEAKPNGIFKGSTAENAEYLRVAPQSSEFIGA
Test [8] has as its target Follistatin-related protein 3 (Homo sapiens) (UniProt O95633). The test can be described thus: compounds binding follistatin-related protein 3 – biochemical, small-molecule microarray, 635 nm fluorescence, primary screen (AID 1105).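 Further: score merges emission near 667 nm and signal to noise per printed spot across three slides.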 As to conditions: FSTL3 binding, higher = more signal.
Test [9] deals with Dickkopf-related protein 1 (Homo sapiens) (UniProt O94907). The test can be described thus: small molecules binding DKK1 protein – biochemical, small-molecule microarray, 635 nm fluorescence scan, primary screen (AID 1106).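 Further: score merges emission near 667 nm with signal to noise over three replicate slides.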 Conditions: higher = more signal.
Dickkopf-related protein 1 (Homo sapiens), sequence (O94907 whole entry, looked up): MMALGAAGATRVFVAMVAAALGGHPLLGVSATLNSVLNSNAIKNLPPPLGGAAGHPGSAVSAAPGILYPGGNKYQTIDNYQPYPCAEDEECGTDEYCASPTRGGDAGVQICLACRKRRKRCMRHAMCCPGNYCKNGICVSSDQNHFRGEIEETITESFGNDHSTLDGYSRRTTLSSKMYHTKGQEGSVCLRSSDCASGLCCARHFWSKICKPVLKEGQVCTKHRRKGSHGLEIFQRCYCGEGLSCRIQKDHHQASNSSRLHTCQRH
The test system of test [10] is Inhibin beta A chain (activin A). The test can be described thus: small molecules binding activin A – biochemical, small-molecule microarray, 635 nm fluorescence scan, primary screen (AID 1107).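 Further: mouse activin A protein probed at 4.33 µg/mL on printed slides; score merges bound-protein fluorescence near 667 nm with spot signal-to-noise.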 As to conditions: INHBA, higher = more signal.
In test [11] the test system is Human papillomavirus type 1a protein E7 (residues 44-93). The test can be described thus: small molecules binding HPV E7 44-93 – biochemical, small-molecule microarray, residues 44-93, 635 nm fluorescence, primary screen (AID 1108).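 Further: E7 fragment applied at 1 µg/mL in TBST for 1 h at 4 C; score combines spot fluorescence with its signal to noise ratio.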 Conditions: fluorescence 635 nm, higher = more signal.
The nature of test [12]: hepatitis C replication reporter changes, two-sided – Huh7 cells, luciferase reporter, HCV replication inhibitor project, primary screen (AID 1109).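 Further: huh7 hepatoma cells harbouring a luciferase neomycin HCV replicon reporter; luciferase luminescence as measure of HCV replicon replication; test concentration not given here.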 Conditions: Huh7 HCV replicon luciferase reporter, 48 h; higher = more signal.
In test [13] the target is Left-right determination factor 2 (Homo sapiens) (UniProt O00292). The test can be described thus: small molecules binding LEFTY2 protein – biochemical, small-molecule microarray, 635 nm fluorescence scan, primary screen (AID 1110). Conditions: higher = more signal.
Left-right determination factor 2 (Homo sapiens), sequence (O00292 whole entry, looked up): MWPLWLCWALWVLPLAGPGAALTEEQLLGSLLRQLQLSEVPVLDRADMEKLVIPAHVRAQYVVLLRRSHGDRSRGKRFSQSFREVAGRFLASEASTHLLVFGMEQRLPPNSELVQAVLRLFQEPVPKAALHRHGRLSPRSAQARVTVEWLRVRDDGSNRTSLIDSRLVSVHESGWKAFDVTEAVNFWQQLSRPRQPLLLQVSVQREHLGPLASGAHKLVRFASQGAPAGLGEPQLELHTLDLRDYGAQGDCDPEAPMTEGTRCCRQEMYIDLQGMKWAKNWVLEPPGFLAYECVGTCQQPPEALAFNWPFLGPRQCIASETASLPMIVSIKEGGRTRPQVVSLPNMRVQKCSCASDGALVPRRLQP
Test [14] concerns the target Calmodulin-1 (Homo sapiens) (UniProt P0DP23). The test can be described thus: small molecules binding calmodulin-1 with EGTA – biochemical, small-molecule microarray, Cy5-labelled CALM1, profiling panel (AID 1111).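 Further: labelled calmodulin applied in Tris saline Tween buffer holding calcium plus EGTA and DTT.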 Conditions: Cy5-CALM1 binding fluorescence, higher = more signal.
Test [15] has the same target. The test can be described thus: small molecules binding Ca-loaded calmodulin-1 – biochemical, small-molecule microarray, Cy5-labelled CALM1, plus calcium, artefact control for SMM control-protein annotation, profiling panel (AID 1112).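 Further: score merges spot fluorescence with signal to noise from triplicate slides.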 As to conditions: Cy5-CALM1 binding fluorescence, higher = more signal.
The nature of test [16]: probe aWnt5a binding to arrayed compounds – biochemical, biotinylated probe, 635/667 nm fluorescence, primary screen (AID 1113).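 Further: score merges 667 nm fluorescence intensity with signal-to-noise per printed feature.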 As to conditions: small-molecule microarray, higher = more signal.
Test [17] in a line: probe aShh binding to arrayed compounds – biochemical, biotinylated probe, 635/667 nm fluorescence, primary screen (AID 1114).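 Further: probe is biotin-labelled aShh protein from a stem cell growth factor screen; measures binding of labelled protein to compounds printed on the slide; score merges feature fluorescence at 667 nm with signal-to-noise.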 Conditions: small-molecule microarray, higher = more signal.
A short description of test [18]: probe aNog binding to arrayed compounds – biochemical, biotinylated probe, 635/667 nm fluorescence, primary screen (AID 1115).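 Further: probe is biotinylated aNog protein used at 0.15 µg/mL for 1 h at 4 C; z-score combines 667 nm fluorescence of each spot with its signal to noise.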 As to conditions: small-molecule microarray, higher = more signal.
Test [19] has as its target Torsin-1A-interacting protein 1 (Homo sapiens) (UniProt Q5JTV8). The test can be described thus: compound microarray binding of lysate hLAP1 – cell lysate, small-molecule microarray, COS7 lysate, 635/667 nm fluorescence, primary screen (AID 1116). Conditions: 635 nm fluorescence, higher = more signal.
The target of test [20] is Alpha-bungarotoxin (Bungarus multicinctus) (UniProt P60615). The test can be described thus: compounds binding labelled alpha-BTX control protein – biochemical, small-molecule microarray, Alexa647 label, 635/667 nm fluorescence, artefact control for SMM control protein annotation, profiling panel (AID 1117). Conditions: alpha-BTX-A647 binding fluorescence, higher = more signal.
Alpha-bungarotoxin (Bungarus multicinctus), sequence (P60615 whole entry, looked up): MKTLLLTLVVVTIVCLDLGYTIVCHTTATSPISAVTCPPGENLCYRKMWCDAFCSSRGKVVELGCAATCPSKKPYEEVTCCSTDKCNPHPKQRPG

Active and inactive are the calls of the source.

Follistatin-related protein 3 (Homo sapiens), sequence (O95633 whole entry, looked up): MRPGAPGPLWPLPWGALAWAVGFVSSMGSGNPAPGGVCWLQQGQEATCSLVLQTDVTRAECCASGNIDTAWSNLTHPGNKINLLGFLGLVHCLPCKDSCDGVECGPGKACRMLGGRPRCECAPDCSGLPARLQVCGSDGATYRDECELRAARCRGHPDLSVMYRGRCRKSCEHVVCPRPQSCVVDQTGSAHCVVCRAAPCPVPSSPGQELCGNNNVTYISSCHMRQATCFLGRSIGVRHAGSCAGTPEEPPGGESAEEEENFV
Torsin-1A-interacting protein 1 (Homo sapiens), sequence (Q5JTV8 whole entry, looked up): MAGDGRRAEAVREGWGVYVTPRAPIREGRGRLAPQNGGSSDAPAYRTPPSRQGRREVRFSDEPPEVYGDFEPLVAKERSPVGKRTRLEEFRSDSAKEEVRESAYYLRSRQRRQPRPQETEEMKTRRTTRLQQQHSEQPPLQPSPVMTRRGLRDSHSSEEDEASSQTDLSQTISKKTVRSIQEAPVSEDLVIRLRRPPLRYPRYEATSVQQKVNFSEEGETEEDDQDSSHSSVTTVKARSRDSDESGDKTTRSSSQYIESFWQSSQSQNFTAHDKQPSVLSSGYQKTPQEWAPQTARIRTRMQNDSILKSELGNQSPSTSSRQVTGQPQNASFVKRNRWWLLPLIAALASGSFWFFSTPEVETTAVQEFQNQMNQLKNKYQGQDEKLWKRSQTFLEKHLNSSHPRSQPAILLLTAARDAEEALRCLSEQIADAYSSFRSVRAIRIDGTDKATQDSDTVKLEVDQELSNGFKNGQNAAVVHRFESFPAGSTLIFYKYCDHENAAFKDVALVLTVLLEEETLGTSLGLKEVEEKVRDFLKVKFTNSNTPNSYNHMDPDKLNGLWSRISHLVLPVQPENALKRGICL

Turning to `COc1ccc([Si](C)(C)[C@@H]2[C@@H](CCO)O[C@]3(C(=O)N(Cc4ccc(N5C(=O)COc6ccccc65)cc4)c4ccccc43)[C@H]2C)cc1`, the composite z-score was found to be 1.31 in [1]; 0.146 in test [2]; 0.147 in test [3]; 0.808 in [5]; 0.522 in test [6]; 0.334 in [7]. For the same molecule, the composite z-score in test [8] was 0.469; in test [9] it was 0.129; in test [10], 0.678; in [11] it was -0.674; in test [13], 0.88; in test [14] it was 1.51. Further, the composite z-score in test [15] was 0.879; in [16], 0.199; in test [17], -0.0146; in test [18] it was -0.394; in test [19], 0.572; in test [20], 0.896. Also, the z-score was -1.68 (inactive) in test [4] and -4.99 in test [12].

`COc1ccc([Si](C)(C)[C@H]2[C@H](CCn3cc([C@H](O)c4ccccc4)nn3)O[C@@]3(C(=O)N(Cc4cccc(N5CCOC5=O)c4)c4ccccc43)[C@@H]2C)cc1`: the composite z-score was 0.463 in [1]; 0.0739 in test [2]; -0.313 in [3]; 0.339 in test [5]; 0.709 in test [6]; 0.334 in test [7]. In addition, the composite z-score was 0.769 in test [8]; 0.913 in test [9]; 0.464 in [10]; 0.96 in test [11]; 0.481 in test [13]; 0.0776 in test [14]. Besides, the composite z-score was -0.182 in test [15]; 0.0094 in test [16]; -0.349 in test [17]; -0.0612 in [18]; 0.0061 in [19]; 0.353 in test [20]. For the same molecule, the z-score was 0.36 (inactive) in test [4] and -2.36 in test [12].

`CCOC(=O)C[C@H]1[C@H](OC(=O)Cc2ccc3c(c2)OCO3)[C@@H](NC(=O)c2ccc3ccccc3c2)c2cc(OCCCO)ccc2N1C(=O)c1ccccc1`: the composite z-score in [1] was 0.622; in test [2], -0.0805; in [3], -0.205; in [5], 0.47; in test [6], 0.213; in test [7], 0.188. The composite z-score in test [8] was determined as 0.433; in [9] it was 0.295; in test [10], 0.405; in test [11], 0.967; in test [13], 0.348; in test [14], 0.119. In addition, the composite z-score in [15] is -0.447; in test [16] it was -0.147; in test [17] it was -0.2; in test [18] it was -0.417; in test [19] it was 0.656; in test [20], 0.943. Also, the z-score in test [4] was -0.547 (inactive); in test [12], -1.57.

Regarding `CCOC(=O)C1=CCC(c2ccc(C)cc2)N(S(=O)(=O)c2ccc(C)cc2)C1` (stereo not given), the composite z-score in test [1] is 0.751; in [2], 0.524; in [3], 0.845; in test [5], 0.129; in [6] it was 0.301; in test [7], -0.136. For the same molecule, the composite z-score in test [8] stood at 0.058; in [9], 0.0296; in test [10] it was 1.42; in test [11], 1.12; in [13], 0.175; in test [14] it was 0.367. Also, the composite z-score in test [15] is 0.172; in test [16], -0.0226; in test [17], -0.0977; in test [18], 0.542; in test [19], 0.81; in [20], 1.15. Also, the z-score was -0.688 (inactive) in [4] and -0.905 in test [12].

Turning to `COCCOC(=O)N1C(=O)[C@@]2(c3cc(C#CCCO)ccc31)[C@H](C(=O)Nc1nc3ccccc3s1)[C@H]1C(=O)O[C@H](c3ccccc3)[C@H](c3ccccc3)N1[C@@H]2c1ccc(OCCO)cc1`, the composite z-score in [1] is 1.27; in test [2], 0.385; in test [3], -0.284; in test [5], 1.11; in test [6], 0.687; in test [7], 0.432. Besides, the composite z-score in [8] was 1.2; in test [9], 0.31; in test [10], 0.0763; in test [11] it was 1.32; in [13], 0.774; in [14], 1.08. The composite z-score in [15] is -0.263; in [16], 0.115; in test [17], 0.0898; in [18], -0.22; in test [19], 1.14; in test [20], 0.772. Further, the results for the z-score in test [4] and in [12] were -0.021 (inactive) and -1.81, respectively.

With `COc1cc2c(cc1OC)CN(C(=O)[C@H]1[C@@H]3C(=O)O[C@@H](c4ccccc4)[C@@H](c4ccccc4)N3[C@@H](c3ccc(O)cc3)[C@]13C(=O)Nc1ccc(C#CC4=CCCCC4)cc13)CC2`, the composite z-score in [1] came out at 1.32; in test [2], 0.817; in test [3], 0.785; in test [5], 1.14; in [6] it was 1.29; in test [7], 0.405. Further, the composite z-score in [8] is 1.43; in test [9], 0.779; in test [10], -0.301; in test [11], 0.282; in test [13], 1.07; in [14] it was 1.61. Further, the composite z-score in test [15] was 0.0648; in test [16], 0.133; in [17], -0.0146; in test [18], -0.315; in test [19], 0.885; in test [20] it was 1.67. For the same molecule, the z-score in test [4] was -0.58 (inactive); in [12] it was -1.67.

`C#CCN(CC=C(C)C)[C@H](CO)c1ccccc1`: the composite z-score in test [1] was -0.383; in test [2] it was -0.127; in test [3], -0.209; in test [5] it was -0.0443; in [6] it was 0.81; in test [7], 0.372. Further, the composite z-score in test [8] was 0.0894; in test [9], 0.352; in test [10], 0.942; in test [11], 0.309; in test [13] it was 0.185; in [14] it was -0.171. Also, the composite z-score in test [15] was -0.438; in [16] it was 0.0771; in test [17], -0.279; in test [18], -0.176; in [19], 0.455; in test [20], 0.136. The z-score in [4] was -1.21 (inactive); in test [12] it was -0.817.

For `CN(C)CCCNC(=O)[C@@]1(c2ccc([N+](=O)[O-])cc2)CC(=O)N(C2CCCCC2)[C@@H]1c1ccc(CO)cc1I`, the composite z-score is 1.12 in [1]; -0.116 in [2]; 0.736 in test [3]; -0.341 in test [5]; 1.28 in test [6]; -0.0949 in [7]. The composite z-score is 0.381 in test [8]; -0.212 in test [9]; 0.462 in test [10]; 1.41 in test [11]; -0.104 in test [13]; -0.0828 in test [14]. In addition, the composite z-score is -0.245 in test [15]; -0.0721 in test [16]; -0.147 in [17]; -0.606 in [18]; 0.46 in [19]; 1.03 in test [20]. Further, the z-score in test [4] was -3.68 (inactive); in [12], -3.46.

The values are drawn from PubChem BioAssay.
